# In PubChem BioAssay AID1540 (National Center for Advancing Translational Sciences (NCATS), 2009):
# Values joined by “and” are separate entries in the source; they are usually repeats but may differ in a detail not shown here. Identical values can stand only once. Records with an inconclusive call do not appear. Where a structure was tested more than once in an assay, its records may differ in their call. Active and inactive are the calls of the source. The call rests on the fitted dose curve; in most records, active means well fitted activation curve with a large enough effect; inconclusive means small, poorly fitted or top-dose-only effect, or effect the other way; inactive means flat fitted curve, though single readings scatter.
# Target: Pyruvate kinase PKM (Homo sapiens) (UniProt P14618)
# Assay: Secondary assay for Activators of Human Pyruvate Kinase M2 isoform
# Settings: purified hPK-M2, LDH-coupled NADH fluorescence kinetic; series mostly up to 57.5 µM; activation: at the top concentration
# Description: Confirmatory assay NIH Chemical Genomics Center [NCGC] Matthew G. Vander Heiden, M.D., Ph.D. [Harvard Medical School, 77 Avenue Louis Pasteur, Boston, MA 02115] NCGC Assay Overview: Human pyruvate kinase muscle 2 (hPK-M2)enzyme was supplied as a highly purified (>95% pure) preparation from Harvard Medical School and a secondary assay was used to evaluate compounds. This assay couples the formation of pyruvate from hPK-M2 using lactate dehydrogenase (LDH) and NADH. The depletion of NADH is followed in a fluorescent-based kinetic assay that follows the formation of pyruvate to lactate, as catalyzed LDH (described by Hannaert et al., 2002)1 Pyruvate kinase substrates, PEP and ADP, were present in the assay at 0.1 mM and 4 mM respectively. In this kinetic assay initial rates were determined by following the fluorescence of NADH depletion.
# NCGC Assay Protocol Summary: Three uL of substrate mix (final concentration, 50 mM Tris-Cl pH 8.0, 200 mM KCl, 15 mM MgCl2, 0.1 mM PEP, 4.0 mM ADP, and 0.2 mM NADH) was dispensed into black-solid 1536 well plates. 23 nL of compounds were delivered by a pin tool and 1 uL of enzyme mix (final concentrations, 10 nM hPK-M2 and 1 uM of LDH) was added. Plates were immediately placed in ViewLux (Perkin Elmer) and NADH fluorescence was determined at 30 second exposure intervals for between 3 and 6 minutes. Data were normalized to the uninhibited and EC100 activation using known activators such as fructose-bis-phosphate.
# Chain of Pyruvate kinase PKM (Homo sapiens) (P14618 whole entry, looked up, canonical isoform): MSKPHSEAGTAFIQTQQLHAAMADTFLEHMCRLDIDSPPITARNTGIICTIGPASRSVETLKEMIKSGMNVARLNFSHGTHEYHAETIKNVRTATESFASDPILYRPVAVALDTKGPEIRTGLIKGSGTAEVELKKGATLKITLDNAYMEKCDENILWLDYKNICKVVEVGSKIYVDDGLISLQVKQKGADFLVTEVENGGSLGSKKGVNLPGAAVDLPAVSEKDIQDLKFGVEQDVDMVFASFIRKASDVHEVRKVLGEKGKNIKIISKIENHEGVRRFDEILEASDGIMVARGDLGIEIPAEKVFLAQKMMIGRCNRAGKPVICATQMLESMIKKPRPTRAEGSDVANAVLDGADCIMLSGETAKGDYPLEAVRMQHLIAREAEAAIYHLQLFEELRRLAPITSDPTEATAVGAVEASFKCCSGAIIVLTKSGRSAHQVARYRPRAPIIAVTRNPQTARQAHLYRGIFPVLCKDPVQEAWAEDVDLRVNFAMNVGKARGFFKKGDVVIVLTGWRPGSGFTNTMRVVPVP
SMILES,Potency,activation
O=S(=O)(c1ccc2c(c1)OCCO2)N1CCN(S(=O)(=O)c2c(F)ccc(O)c2F)CC1,355 nM (active),–
Cn1c2cc([N+](=O)[O-])sc2c2cnn(Cc3ccccc3F)c(=O)c21,251 nM (active),–
CC(=O)Nc1cccc(S(=O)(=O)N2CCN(S(=O)(=O)c3c(F)cccc3F)CC2)c1,14600 nM (active),–
COc1cc(F)c(S(=O)(=O)N2CCN(S(=O)(=O)c3ccc(N)cc3)CC2)c(F)c1,183 nM (active),–
COc1ccc(S(=O)(=O)N2CCN(S(=O)(=O)c3ccc4c(c3)OCCO4)CC2)cc1,562 nM (active),–
O=S(=O)(c1c(F)cccc1F)N1CCN(S(=O)(=O)c2c(F)cccc2F)CC1,126 nM (active),–
Cc1cc2c(s1)c1cnn(Cc3cccc(F)c3F)c(=O)c1n2C,501 nM (active),–
O=S(=O)(c1ccc2c(c1)OCCCO2)N1CCN(S(=O)(=O)c2c(F)cccc2F)CC1,501 nM (active),–
C=CCc1cc(F)c(S(=O)(=O)N2CCN(S(=O)(=O)c3ccc4c(c3)OCCO4)CC2)cc1F,2000 nM (active),–
Cc1cc2c(s1)c1cnn(Cc3ccc(C(C)C)cc3)c(=O)c1n2C,4470 nM (active),–
C[C@H]1CN(S(=O)(=O)c2c(F)cccc2F)CCN1S(=O)(=O)c1ccc2c(c1)OCCO2,5010 nM (active),–
COc1ccc(S(=O)(=O)N2CCN(S(=O)(=O)c3c(F)cccc3F)CC2)cc1,inactive and 141 nM (active),–
O=S(=O)(c1ccc2c(c1)OCCO2)N1CCN(S(=O)(=O)c2ccc3c(c2)OCCO3)CC1,398 nM (active),–
COc1cc(F)c(S(=O)(=O)N2CCCN(S(=O)(=O)c3cccc(N)c3)CC2)c(F)c1,146 nM (active) and 1.16 µM (active),–
O=S(=O)(c1ccc2ccccc2c1)N1CCN(S(=O)(=O)c2c(F)cccc2F)CC1,8.91 µM (active) and 158 nM (active),–
CNc1cccc(S(=O)(=O)N2CCN(S(=O)(=O)c3ccc4c(c3)OCCO4)CC2)c1,–,17.9% (inactive)
Nc1ccc(S(=O)(=O)N2CCN(S(=O)(=O)c3ccc4c(c3)OCCO4)CC2)cc1,163 nM (active),–
Cc1cc2c(s1)c1c(C)nn(Cc3ccc(F)cc3)c(=O)c1n2C,2820 nM (active),–
CCn1c2cc(C)sc2c2cnn(Cc3ccccc3F)c(=O)c21,5010 nM (active),–
COc1cc(F)c(S(=O)(=O)N2CCN(S(=O)(=O)c3ccco3)CC2)c(F)c1,116 nM (active),–

SMILES,Potency,activation
CN(C)c1cccc(S(=O)(=O)N2CCN(S(=O)(=O)c3ccc4c(c3)OCCO4)CC2)c1,–,-8.86% (inactive)
Cn1c2cc(Br)sc2c2cnn(Cc3c(F)cccc3F)c(=O)c21,631 nM (active),–
COc1cc(F)c(S(=O)(=O)N2CCN(S(=O)(=O)c3cccc(N)c3)CC2)c(F)c1,73 nM (active),–
Cn1c2cc(C#N)sc2c2cnn(Cc3ccccc3F)c(=O)c21,355 nM (active),–
Cc1cc2c(s1)c1cnn(Cc3c(F)cccc3Cl)c(=O)c1n2C,158 nM (active),–
CCc1cc2c(s1)c1cnn(Cc3ccccc3F)c(=O)c1n2C,631 nM (active),–
C[C@@H]1CN(S(=O)(=O)c2ccc3c(c2)OCCO3)CCN1S(=O)(=O)c1c(F)cccc1F,3550 nM (active),–
CS(=O)(=O)Nc1cccc(-c2cc(F)c(S(=O)(=O)N3CCN(S(=O)(=O)c4ccc5c(c4)OCCO5)CC3)cc2F)c1,–,-11.4% (inactive)
CSc1cc2c(s1)c1cnn(Cc3ccccc3F)c(=O)c1n2C,708 nM (active),–
O=S(=O)(c1ccc2c(c1)OCO2)N1CCN(S(=O)(=O)c2c(F)cccc2F)CC1,708 nM (active),–
Cn1c2cc(B(O)O)sc2c2cnn(Cc3ccccc3F)c(=O)c21,15800 nM (active),–
O=S(=O)(NCCNS(=O)(=O)c1c(F)cccc1F)c1ccc2c(c1)OCCO2,–,25.3% (inactive)
O=S(=O)(c1ccc2c(c1)OCCO2)N1CCN(S(=O)(=O)c2cc(F)c(F)cc2F)CC1,562 nM (active),–
COc1cc(F)c(S(=O)(=O)N2CCN(S(=O)(=O)c3cccc(NC(C)=O)c3)CC2)c(F)c1,1030 nM (active),–
COc1cc(F)c(S(=O)(=O)N2CCCN(S(=O)(=O)c3cccc(NC(C)=O)c3)CC2)c(F)c1,2910 nM (active),–
COc1cc(F)c(S(=O)(=O)N2CCCN(S(=O)(=O)c3ccc(N)cc3)CC2)c(F)c1,1300 nM (active),–
Nc1cccc(S(=O)(=O)N2CCN(S(=O)(=O)c3ccc4c(c3)OCCO4)CC2)c1,146 nM (active),–
Cc1cc2c(s1)c1cnn(Cc3ccccc3Cl)c(=O)c1n2C,562 nM (active),–
Cc1cc2c(s1)c1cnn(Cc3ccc(F)cc3)c(=O)c1n2C,251 nM (active),–
CC(O)c1cc2c(s1)c1cnn(Cc3ccccc3F)c(=O)c1n2C (stereo not given),398 nM (active),–
